In PubChem BioAssay AID588342 (National Center for Advancing Translational Sciences (NCATS), 2011):
The whole screen tested about 360,000 compounds, of which about 25,000 (6.9%) were called active. A call without a number means that no potency is given here. Roughly 9% stayed inconclusive and do not appear here. Calls follow the shape of the dose curve; as a rule, active = well fitted inhibition curve with a large enough effect; inconclusive = small, poorly fitted or top-dose-only effect; inactive = flat fitted curve, though single readings scatter. For the sample, actives were picked, then their nearest neighbours and some compounds at random.

target: Luciferin 4-monooxygenase (Photinus pyralis) (UniProt P08659); assay: qHTS profiling assay for firefly luciferase inhibitor/activator using purifed enzyme and Km concentrations of substrates (counterscreen for miR-21 project); details: purified FLuc, luminescence inhibition; series mostly up to 57.5 µM; also: nearly all actives have a fitted effect of over 55% in size
Sequence (P08659 whole entry, looked up): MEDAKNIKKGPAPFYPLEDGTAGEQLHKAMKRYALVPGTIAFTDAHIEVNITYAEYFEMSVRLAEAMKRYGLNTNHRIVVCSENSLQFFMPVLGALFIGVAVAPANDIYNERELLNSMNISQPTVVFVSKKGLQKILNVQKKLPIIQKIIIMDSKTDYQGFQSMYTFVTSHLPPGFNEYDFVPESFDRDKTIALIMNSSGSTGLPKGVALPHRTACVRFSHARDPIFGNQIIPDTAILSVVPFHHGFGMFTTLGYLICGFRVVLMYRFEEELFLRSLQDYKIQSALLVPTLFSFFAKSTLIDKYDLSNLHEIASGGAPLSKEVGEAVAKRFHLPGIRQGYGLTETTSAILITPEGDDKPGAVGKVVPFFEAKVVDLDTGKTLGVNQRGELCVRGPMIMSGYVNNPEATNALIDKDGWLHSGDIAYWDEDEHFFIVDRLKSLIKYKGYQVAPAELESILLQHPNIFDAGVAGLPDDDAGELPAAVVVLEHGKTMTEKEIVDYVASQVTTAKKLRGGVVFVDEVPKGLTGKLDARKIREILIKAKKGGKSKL
How it was run: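 Purified P. pyralis luciferase (10nM final) with 10uM D-luciferin and 10uM ATP (Km levels) in 50mM Tris acetate pH 7.5, 10mM Mg acetate, 0.01% Tween-20, 0.05% BSA; qHTS 6-point titration, ~60 µM downward; luminescence read.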
Potency is read from the fitted curve at half-maximal effect.

| SMILES | Potency | activity change, negative = inhibition |
| --- | --- | --- |
| CCN1C(=O)/C(=C2/Sc3ccccc3N2CCCS(=O)(=O)O)SC1=S | inactive |  |
| COc1cccc(/C=C/c2ccc3ccccc3n2)c1OC(C)=O | 5.36 µM (active) |  |
| CCN(CC)c1ccc(/C=N/NC(=O)CNC(=O)c2cccs2)cc1 | 23.9 µM (active) |  |
| CCc1ccc(CNCc2c(C(=O)O)n(Cc3ccc(F)cc3Cl)c3cc(OC)ccc23)cc1 | inactive |  |
| Cc1ccc(-c2cnc(C3CC3)o2)cc1S(=O)(=O)Nc1cccc(C)c1C | inactive |  |
| Cc1ccc(CSc2oc(-c3cccs3)nc2S(=O)(=O)c2ccc(C)cc2)cc1 | inactive |  |
| COc1cc(C(=O)NN(CCC#N)C2=NS(=O)(=O)c3ccccc32)cc(OC)c1OC | inactive |  |
| Cc1ccc(-n2c(SCC(=O)Nc3cccc(F)c3)nc3c(oc4ccccc43)c2=O)cc1C | inactive |  |
| CCNC(=S)NNC(=O)c1ccc2ncccc2c1 | inactive |  |
| O=C(NCCc1cccc(F)c1)C1CCCN(c2nc3ccccc3s2)C1 (configuration not stated) | inactive |  |
| CCC(=O)Nc1cccc(C2=NOC3(C2)C[C@@H](C(N)=O)N(C(=O)c2cc([N+](=O)[O-])cc([N+](=O)[O-])c2C)C3)c1 (some centres not stated) | inactive |  |
| Cc1cc(NC(=O)CSc2ncc(C(=O)Nc3ccc(Cl)cc3)c(=O)n2C)no1 | inactive |  |
| COc1ccc(S(=O)(=O)NCC(c2ccc(N(C)C)cc2)N2CCCC2)cc1 (configuration not stated) | inactive |  |
| COc1cc(CC(=O)Nc2nc(-c3ccc(F)c(F)c3)cs2)cc(OC)c1OC | inactive |  |
| Oc1ccccc1-c1nc(/C=C/c2ccc(F)cc2)no1 | 0.757 µM (active) |  |
| CCC(=O)NC(=Nc1nc2ccccc2s1)NC(=O)CC | 3.79 µM (active) |  |
| COc1ccc(OC)c(NC(=O)c2ccc3c(c2)CCN3S(C)(=O)=O)c1 | inactive |  |
| CCc1nn(CC(=O)N2CCN(c3cccc(C(F)(F)F)c3)CC2)c(=O)c2cc3occc3n12 | inactive |  |
| Cc1sc2nc(CC(N)=O)[nH]c(=O)c2c1-c1ccccc1 | inactive |  |
| COc1ccccc1N1CCN(c2ncnc3onc(-c4cccc(Cl)c4)c23)CC1 | inactive |  |
| O=C(NC1CCCCC1)c1ccc2c(c1)N(Cc1ccc(Cl)cc1)C(=O)c1ccccc1S2=O (configuration not stated) | inactive |  |
| Cc1cc(=O)oc2cc(OCC(=O)Nc3nnc(C4CC4)s3)ccc12 | inactive |  |
| CC(C)c1nc2cc(C(=O)NC(C)c3cnn(C)c3)ccc2o1 (configuration not stated) | inactive |  |
| Cc1cc(SCc2c(F)cccc2Cl)nc(=O)[nH]1 | inactive |  |
| CCOc1ccc(C(NC(=O)c2cc(OC)c(OC)c(OC)c2)c2cc(Cl)c3cccnc3c2O)cc1 (configuration not stated) | inactive |  |
| COc1ccc2sc(-c3ccc(N(C)C)cc3)c(C#CCO)c2c1 | 8.49 µM (active) |  |

| SMILES | Potency | activity change, negative = inhibition |
| --- | --- | --- |
| Cc1ccc(S(=O)(=O)N(C)CC(=O)NCC(c2ccc(F)cc2)N2CCOCC2)cc1 (configuration not stated) | inactive |  |
| Cc1nc2c(-c3ccccc3)c(C)[nH]n2c(=O)c1Cl | inactive |  |
| CC(=O)Oc1ccc(N(C(C)=O)S(=O)(=O)c2ccc3ccccc3c2)cc1Br | inactive |  |
| Cc1cc(C)cc(OCC(=O)Nc2nc(-c3ccc(F)cc3)ns2)c1 | inactive |  |
| CCOC(=O)c1ccc(N2C(=O)c3[nH]nc(-c4ccccc4)c3C2c2ccc(C(C)C)cc2)cc1 (configuration not stated) | inactive |  |
| COCCNC(=O)CSc1nc(-c2ccccc2)[nH]c1-c1ccc(C)cc1 | inactive |  |
| COc1ccc(C(=O)Nc2cc(C)c(NC(=O)c3ccccc3OC)cn2)cc1 | 2.13 µM (active) |  |
| COc1cc(C)ccc1OCCSc1nc2ccc(NC(=O)c3ccc(C)cc3)cc2s1 | inactive |  |
| COc1ccc(-c2nc3ccc(C(=O)NCc4ccc(C)cc4)cc3nc2-c2ccc(OC)cc2)cc1 | inactive |  |
| CC1CCC2(CC1)N=C(c1ccccc1)C(=O)N2CC(=O)Nc1ccc(F)c(Cl)c1 (configuration not stated) | inactive |  |
| Cc1ccc(Nc2c(-c3ccc(C)cc3)nc3cnccn23)cc1 | inactive |  |
| O=C(/C=C/c1ccccc1Cl)Nc1ccc(S(=O)(=O)Nc2ncccn2)cc1 | 13.5 µM (active) |  |
| CCOC(=O)c1cc2c(=O)n3ccccc3nc2n(CC2CCCO2)c1=NC(=O)c1ccccc1F (configuration not stated) | inactive |  |
| COCc1nnc(NC(=O)c2ccc3c(c2)OCO3)s1 | 23.9 µM (active) |  |
| COc1ccc(N2CCN(C(=O)/C(C#N)=C/c3ccccc3)CC2)cc1 | inactive |  |
| Cc1ccc(C(=O)NC2CCN(C(=O)Nc3ccc(F)cc3)CC2)cc1 | inactive |  |
| CCOC(=O)c1ccc(NC(=O)CSc2nc3c([nH]c4ccccc43)c(=O)n2C)cc1 | inactive |  |
| CCn1nc(C(=O)NNC(=O)C2CSC3(C)CCC(=O)N23)c2ccccc2c1=O (configuration not stated) | inactive |  |
| CN(C(=O)COC(=O)CCCc1c[nH]c2ccccc12)c1c(N)n(Cc2ccccc2)c(=O)[nH]c1=O | inactive |  |
| CCc1ccccc1OCC(=O)Nc1ccc2c(c1)OCCO2 | 10.7 µM (active) |  |
| O=C(CSc1ncn[nH]1)NCc1ccc2c(c1)OCO2 | inactive |  |
| Cc1nnc(N2CCCC(C(=O)NCCN(C)C)C2)c2nn(-c3ccccc3)c(C)c12 (configuration not stated) | inactive |  |
| O=C(COC(=O)c1cc(S(=O)(=O)N2CCOCC2)ccc1Cl)NCCc1ccccc1 | inactive |  |
| COc1ccc2[nH]cc(CCN3C(=O)c4ccc(C(=O)O)cc4C3=O)c2c1 | 21.3 µM (active) |  |
| O=C(C1CC1)N1CCc2cc(Br)cc(S(=O)(=O)N3CCN(c4ccccc4F)CC3)c21 | inactive |  |
| O=C1CSC2(C(=O)N(Cc3ccccc3)c3ccccc32)N1c1cccc(F)c1 (configuration not stated) | inactive |  |

| SMILES | Potency | activity change, negative = inhibition |
| --- | --- | --- |
| COc1ccc(C2NC(=O)N(C)C3=C2C(=O)N(c2ccc(C(=O)O)cc2)C3)cc1 (configuration not stated) | inactive |  |
| CCCc1cc(C(=O)Nc2ccc(Cl)cn2)cs1 | 0.478 µM (active) |  |
| CC(C)(C)c1ccc(C(=O)CSc2ncn[nH]2)cc1 | 4.78 µM (active) |  |
| CCOC(=O)c1ccccc1NC(=O)COC(=O)C(Cc1c[nH]c2ccccc12)NC(C)=O (configuration not stated) | inactive |  |
| CCc1ccccc1N1C(=O)CN(S(=O)(=O)CC)CC1(C)C(=O)NC1CCCCC1 (configuration not stated) | inactive |  |
| COc1cc2ccccc2cc1C(=O)Nc1ccncc1 | 12 µM (active) |  |
| CN(C)c1ccc(NC(=O)c2ccncc2)c2ccccc12 | inactive |  |
| CCn1c2ccccc2c2cc(CC(N)=O)ccc21 | inactive |  |
| Cn1ccc2cc(S(=O)(=O)N3CCCC(C(=O)NCc4ccccc4F)C3)ccc21 (configuration not stated) | inactive |  |
| O=C(Nc1cccc(F)c1)NC1CCCc2ccccc21 (configuration not stated) | inactive |  |
| CC(C)NS(=O)(=O)c1ccc(NC(=O)c2cccnc2)cc1 | inactive |  |
| COc1ccccc1C(=O)Nc1c(C(=O)N(C)Cc2ccccc2)sc2nc(C)c(Cl)c(C)c12 | inactive |  |
| Cc1cc(OCC(=O)N(C)c2c(N)n(Cc3ccccc3)c(=O)[nH]c2=O)c(C(C)C)cc1Cl | inactive |  |
| COc1ccc(NC(=O)CCCNC(=O)Cn2cnc3sc4c(c3c2=O)CCCC4)cc1OC | inactive |  |
| COc1ccc(CCNC(=O)COC(=O)c2cc(=O)c3ccccc3o2)cc1 | inactive |  |
| C=CC(=O)OCCOCCOCCOCCOC(=O)C=C | inactive |  |
| C/C(=N/NC(=O)C1COc2ccccc2O1)c1ccco1 (configuration not stated) | inactive |  |
| CCN(CCCNC(=O)CSc1cc(=O)n(C)c2cc(Cl)ccc12)c1cccc(C)c1 | inactive |  |
| O=S(=O)(NCCCCCCNS(=O)(=O)c1c(F)cccc1F)c1ccc2c(c1)OCCO2 | inactive |  |
| C/C(=N\NS(=O)(=O)c1ccc(Br)cc1)c1cccs1 | inactive |  |
| Cc1ccc(CNC(=O)CC(NC(=O)c2ccccc2)c2ccccc2)cc1 (configuration not stated) | inactive |  |
| COc1cccc(CNC(=O)C2CCC(CNS(=O)(=O)c3cccs3)CC2)c1 (configuration not stated) | inactive |  |
| CNC(=O)CN1C(=O)c2cccnc2Sc2ccccc21 | inactive |  |
| COc1cccc(N2CCN(CC(=O)Nc3ccnn3C3CCCC3)CC2)c1 | inactive |  |
| CCOc1cc(NC(=S)NCCCOC)c(OCC)cc1NC(=O)c1ccco1 | inactive |  |
| C=CCNc1ncnc2ccc(Br)cc12 | inactive |  |

| SMILES | Potency | activity change, negative = inhibition |
| --- | --- | --- |
| CCOc1ccccc1NC(=O)CN1CCN(S(=O)(=O)c2ccc(Br)cc2)CC1 | inactive |  |
| N#Cc1c(NC(=O)CCCl)sc2c1CCCCC2 | inactive |  |
| CC(C)(C)NC(=O)CSC(=Nc1ccccc1F)NC#N | inactive |  |
| Cc1cc(-c2ccccc2)n2nc(C)c(-c3ccccc3)c2n1 | 16.9 µM (active) |  |
| CC1(c2ccc(Cl)cc2Cl)NC(=O)N(CC(=O)Nc2cccnc2Cl)C1=O (configuration not stated) | inactive |  |
| CCC(=O)Nc1nc(OC)cc(OC)n1 | inactive |  |
| O=C(O)c1ccc(N/N=C/c2cn(-c3ccccc3)nc2-c2cccs2)cc1 | 0.107 µM (active) |  |
| O=C(CSc1nnc(-c2ccccc2F)o1)Nc1cccc(C(F)(F)F)c1 | inactive |  |
| CCOc1ccc(-c2nnc(-c3ccco3)o2)cc1 | 0.953 µM (active) |  |
| COc1ccc(Cc2nc3ccc(C(=O)NCc4ccc(OC)cc4OC)cc3o2)cc1 | inactive |  |
| COc1cc(C(=O)NC(=S)NCc2ccco2)cc(OC)c1OC | inactive |  |
| Cc1ccc(OCC(=O)Nc2ccc(-c3nc4ncccc4o3)cc2)cc1 |  | -2.22% [at 2.3 µM] (inactive) |
| Cc1nnc(NC(=O)c2ccc3nccnc3c2)s1 | 15.1 µM (active) |  |
| COc1ccc(-n2nc(C(=O)NCC(=O)N3CCCCCC3)c3ccccc3c2=O)cc1Cl | 3.38 µM (active) |  |
| Cc1ccc(CN2COc3cc(C)c4c(oc(=O)c5ccccc54)c3C2)cc1 | inactive |  |
| CN1C(=O)/C(=C\c2cc(Br)cs2)c2ccccc21 | 4.26 µM (active) |  |
| COC(=O)c1ccccc1NC(=S)NC(=O)c1ccccc1F | inactive |  |
| CC(C)CCNC(=O)c1ccc2c(Cl)c3c(nc2c1)CCC3 | 0.675 µM (active) |  |
| Cc1nn(C(=O)c2ccoc2C)c(N)c1-c1ccccc1 | 10.7 µM (active) |  |
| O=C(NN=C1CCC(=NNC(=O)c2cccnc2)CC1)c1cccnc1 | inactive |  |
| COc1cc(/C=N/NC(=O)Nc2ccccc2)ccc1OCCOc1ccccc1C | inactive |  |
| Cc1cccc(N2CCN(C(=O)Cn3ncc4c5ccccc5n(C)c4c3=O)CC2C)c1 (configuration not stated) | inactive |  |
| CC(=O)Nc1ccc(NC(=O)COC(=O)c2ccccc2C(=O)c2ccccc2)cc1 | inactive |  |
| CCOC(=O)C1=C(c2ccccc2)O/C(=C(/C(=O)OC)C(F)(F)F)S1 | inactive |  |
